# Laboratory results: PubChem BioAssay
# Active and inactive are the calls of the source.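 Rule for the calls, unless noted: active = inhibition of the reporter signal at or above 50%; inactive = inhibition below 50%.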
# What was measured:
# [1] = inhibitors of TNFa-induced NFkB p65 translocation, primary screen, imaging, HUVEC, MLSMR starter and 10KST1 sets (AID 438;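 active = inhibition above 20% together with a positive visual image hit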;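 note: compound added about 3h40 before a 20 min TNFalpha stimulation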;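 for inhibition: signal is the nuclear over cytoplasmic p65 intensity ratio per well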); details: HUVEC TNFa-induced p65 nuclear translocation; cell count: measured here: nuclei count (cytotoxicity indicator), at 2.08 µM; inhibition: at 2 µM, stronger effect = higher value, 0% TNFa-plus-vehicle, 100% no-TNFa wells
# [2] = inhibitors of mutant huntingtin aggregation, primary screen, imaging, exon1htt(103Q)mCFP cells, high-content imaging (AID 483;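 active = visual image review flags a hit and inhibition of aggregation exceeds 20%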;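 note: compound exposure lasted 3 days before fixation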;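 for nuclei count: percent of the per-plate median nuclei count of sample wells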); details: exon1htt(103Q)mCFP cell line, aggregate imaging, at 2 µM; inhibition of aggregation: stronger effect = higher value; nuclei count: measured here: cell count, toxicity
# [3] = inhibitors of E-selectin induction by TNFa, primary screen, imaging, HUVEC, immunofluorescence, MLSMR starter and 10KST1 sets (AID 487;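 active = visually confirmed hit in the image check and inhibition above 20%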;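 for inhibition: signal is fraction of cell area covered by stained E-selectin grains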;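 for nuclei count: 100% = median nuclei count of all wells on the same plate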); details: HUVEC TNFalpha-induced E-selectin immunofluorescence imaging, at 2 µM; inhibition: stronger effect = higher value; nuclei count: measured here: cell number, toxicity
# [4] = target: Voltage-gated potassium channel subunit beta-2 (Rattus norvegicus) (UniProt P62483); assay: KvBeta enzyme negative modulators, primary screen, biochemical, NADPH fluorescence (AID 622;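 active = fluorescence slope higher than the sample average by over 3 SD, cut at about -0.22 in these data, passing the limit was not always enough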;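 note: slope of raw intensity against log time taken from 70 to 1610 s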); details: recombinant KvBeta, 4-cyanobenzaldehyde reduction, at 10 µM, stronger effect = higher value
# [5] = target: Voltage-gated potassium channel subunit beta-2 (Rattus norvegicus) (UniProt P62483); assay: KvBeta positive modulators, primary screen, biochemical, NADPH fluorescence (AID 623;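 active = NADPH fluorescence slope more negative than the mean of all samples by about 3 SD, 99.7% confidence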;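 note: fluorescence intensity change per second fitted from 20 to 320 s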); details: Recombinant KvBeta, NADPH fluorescence decrease slope, 10 min; at 10 µM; stronger effect = lower value
# [6] = target: Alpha-2C adrenergic receptor (Homo sapiens) (UniProt P18825); assay: modulators of alpha2C/GIRK thallium flux, primary screen, cell-based, HEK293 alpha2C/GIRK1/2 (AID 624;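 active = fluorescence slope after compound addition differing from the mean of all screened samples at 99.7% confidence, in either direction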;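 note: slope of fluorescence ratio to pre-addition baseline per second over 15 to 24 s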); details: thallium flux BTC fluorescence, at 10 µM, actives lie on both sides
# [7] = inhibitors of Sendai virus-induced IRF3 signaling, primary screen, TLR/RLR signaling modifier project, cell-based, Sendai virus stimulus, luciferase, 10K MLSCN set (AID 602276;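 active = inhibition at or above 50% at 10 µM; inactive = inhibition below 50%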;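 note: firefly luciferase from ISG56 promoter only with Renilla not read in this screen; 0% = Sendai virus plus DMSO and 100% = medium plus DMSO without virus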); details: HEK293 RL24 IRF3 luciferase reporter, at 10 µM, stronger effect = higher value
# [8] = inhibitors of poly I:C-induced TLR3 signaling, primary screen, cell-based, poly I:C stimulus, luciferase, 10K MLSCN set (AID 602277); details: HEK293-TLR3 RL24 IRF3 luciferase reporter, at 10 µM, stronger effect = higher value
# Sequence of Voltage-gated potassium channel subunit beta-2 (Rattus norvegicus) (P62483 whole entry, looked up): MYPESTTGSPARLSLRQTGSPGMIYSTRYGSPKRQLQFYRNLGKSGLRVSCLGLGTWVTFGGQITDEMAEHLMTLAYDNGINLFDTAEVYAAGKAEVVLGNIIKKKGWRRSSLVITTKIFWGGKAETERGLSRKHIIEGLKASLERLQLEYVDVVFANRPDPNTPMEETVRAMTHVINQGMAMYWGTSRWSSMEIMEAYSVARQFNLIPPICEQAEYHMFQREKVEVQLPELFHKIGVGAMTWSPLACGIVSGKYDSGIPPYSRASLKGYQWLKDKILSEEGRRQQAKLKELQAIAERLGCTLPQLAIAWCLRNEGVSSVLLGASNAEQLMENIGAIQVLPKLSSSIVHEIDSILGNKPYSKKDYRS
# Sequence of Alpha-2C adrenergic receptor (Homo sapiens) (P18825 whole entry, looked up): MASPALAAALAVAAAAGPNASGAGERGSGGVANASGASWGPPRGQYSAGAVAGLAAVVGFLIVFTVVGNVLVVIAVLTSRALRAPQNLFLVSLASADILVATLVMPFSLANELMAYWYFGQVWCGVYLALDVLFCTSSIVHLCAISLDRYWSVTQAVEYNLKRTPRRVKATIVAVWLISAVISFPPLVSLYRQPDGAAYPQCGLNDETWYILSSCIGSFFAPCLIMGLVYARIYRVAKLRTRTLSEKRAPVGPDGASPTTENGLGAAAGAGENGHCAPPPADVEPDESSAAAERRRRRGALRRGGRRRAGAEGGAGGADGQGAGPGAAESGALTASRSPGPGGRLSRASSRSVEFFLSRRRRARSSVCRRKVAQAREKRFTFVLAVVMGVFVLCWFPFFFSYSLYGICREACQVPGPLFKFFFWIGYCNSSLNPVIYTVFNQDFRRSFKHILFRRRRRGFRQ
SMILES,cell count [1],inhibition [1],inhibition of aggregation [2],nuclei count [2] [%],inhibition [3],nuclei count [3] [%],fluorescence slope [4],NADPH fluorescence slope [5],slope [6],inhibition [7],inhibition [8]
CCCN1CCC(NC(=O)Nc2ccc(OC)c(OC)c2)CC1,308,-0.5% (inactive),12.6% (inactive),87.5,-43.3% (inactive),107,-0.383 (inactive),1.9e-05 (inactive),0.00372 (inactive),9.89% (inactive),33.2% (inactive)
CCOC(=O)CN1CC23C=CC(O2)C(C(=O)Nc2ccc(OCC)cc2)C3C1=O (centres undefined),615,0.7% (inactive),-10.5% (inactive),112,-5.7% (inactive),106,-0.517 (inactive),-1.3e-05 (inactive),0.00673 (inactive),7.04% (inactive),15.5% (inactive)
Cc1ccc(C)c(NC(=O)c2ccc3c(c2)N(Cc2ccc(F)cc2)C(=O)CS3=O)c1 (centres undefined),622,6.2% (inactive),-0.7% (inactive),105,3.5% (inactive),122,-0.546 (inactive),-2.3e-05 (inactive),0.00733 (inactive),4.49% (inactive),20.4% (inactive)
Cc1ccsc1C(C(=O)NC1CCCCC1)N(C(=O)Cc1cccs1)C1CC1 (centres undefined),500,0% (inactive),16.1% (inactive),86.8,-62.9% (inactive),94.1,-0.35 (inactive),-4.8e-05 (inactive),0.00468 (inactive),15.2% (inactive),36% (inactive)
O=C(CSc1nnc2c3cc(F)ccc3nc(-c3ccccc3)n12)N1CCOCC1,597,4.9% (inactive),-0.6% (inactive),104,-23.2% (inactive),96.3,-0.37 (inactive),-7.1e-06 (inactive),0.00625 (inactive),-0.506% (inactive),-0.765% (inactive)
O=C1N=C(N2CCOCC2)CS1,309,3.4% (inactive),-6.9% (inactive),90.7,36% (inactive),95.1,-0.519 (inactive),-1.2e-05 (inactive),0.00426 (inactive),6.09% (inactive),10.7% (inactive)
Cc1ccc(S(=O)(=O)N2CCN(CCO)CC2)cc1-c1nnc2c3ccccc3c(C)nn12,357,-0.4% (inactive),-26.9% (inactive),102,8.6% (inactive),81,-0.609 (inactive),-1.7e-05 (inactive),0.00417 (inactive),3.73% (inactive),9.83% (inactive)
O=C(OCC(=O)N1CCCC1)c1ccccc1OCc1ccccc1,576,-10.8% (inactive),-9.8% (inactive),95.3,-42.5% (inactive),123,-0.505 (inactive),-3.9e-05 (inactive),0.00498 (inactive),-11.3% (inactive),6.16% (inactive)
Cc1ccc(-c2ccc(SCC(=O)Nc3nonc3C)nn2)cc1,413,2.2% (inactive),-2% (inactive),103,-24.8% (inactive),108,-0.283 (inactive),-5.6e-05 (inactive),0.00591 (inactive),9.6% (inactive),15.8% (inactive)
CC(=O)c1ccccc1Oc1nc(CN2CCOCC2)nc2scc(-c3cccs3)c12,330,-5.7% (inactive),13.6% (inactive),99.2,-50.4% (inactive),109,-0.478 (inactive),-1.8e-05 (inactive),0.00384 (inactive),7.86% (inactive),37.7% (inactive)
Cc1csc(NC(=O)CCn2c(=O)oc3ccccc32)n1,502,-20.3% (inactive),-30.3% (inactive),79.1,-6.4% (inactive),90.9,-0.323 (inactive),-4.9e-05 (inactive),0.00431 (inactive),4.3% (inactive),-1.46% (inactive)
Cc1ccc(-c2nc3cc(NC(=O)C(C)C)ccc3o2)cc1C,709,-5% (inactive),-7.4% (inactive),99.3,-160% (inactive),122,-0.453 (inactive),2.2e-05 (inactive),0.00605 (inactive),19.2% (inactive),12.7% (inactive)
C=CCNS(=O)(=O)c1ccc2nsnc2c1,383,2.2% (inactive),6.3% (inactive),89.1,-33.6% (inactive),121,-0.508 (inactive),-3.2e-05 (inactive),0.0046 (inactive),-4.18% (inactive),-2.28% (inactive)
CC(C)(CSc1nncn1N)NS(=O)(=O)c1ccc(Cl)cc1,690,-4.4% (inactive),11.7% (inactive),58.2,-17.3% (inactive),108,-0.447 (inactive),-4.4e-05 (inactive),0.00436 (inactive),-0.22% (inactive),4% (inactive)
